According to PubChem BioAssay (NCATS):
Several values for one entry are separate records, joined by “and”; a condition that tells them apart may be missing. Equal entries are not always repeated. Records with an inconclusive call do not appear. Activity calls are given as the source filed them. Calls come from the whole dose curve; as a rule, active = well fitted inhibition curve with a large enough effect; inconclusive = small, poorly fitted or top-dose-only effect; inactive = flat fitted curve, though single readings scatter.

Assays:
Dd2 = assay: qHTS profiling for inhibitors of Plasmodium falciparum proliferation (AID 504749); conditions: P. falciparum in erythrocytes, SYBR Green DNA, 72 h; series mostly up to 28.7 µM
Outline: (§1)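 Readout was DNA-dye fluorescence from lysed cultures, ex 485/em 535 nm. Parasitized red cells had grown 72 h with compound; data scaled between 0.29 uM artemisinin and DMSO wells and corrected using vehicle-only plates.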

ECU = assay: as above; conditions: P. falciparum in erythrocytes, SYBR Green DNA, 72 h; series mostly up to 28.7 µM
Outline: as §1

FAB9 = assay: as above; conditions: P. falciparum in erythrocytes, SYBR Green DNA, 72 h; series mostly up to 28.7 µM
Outline: as §1

HB3 = assay: as above; conditions: P. falciparum in erythrocytes, SYBR Green DNA, 72 h; series mostly up to 28.7 µM
Outline: as §1

ICS = assay: as above; conditions: P. falciparum in erythrocytes, SYBR Green DNA, 72 h; series mostly up to 28.7 µM
Outline: as §1

JCK = assay: as above; conditions: P. falciparum in erythrocytes, SYBR Green DNA, 72 h; series mostly up to 28.7 µM
Outline: as §1

N140 = assay: as above; conditions: P. falciparum in erythrocytes, SYBR Green DNA, 72 h; series mostly up to 28.7 µM
Outline: as §1

P93_24 = assay: as above; conditions: P. falciparum in erythrocytes, SYBR Green DNA, 72 h; series mostly up to 28.7 µM
Outline: as §1

P94_40 = assay: as above; conditions: P. falciparum in erythrocytes, SYBR Green DNA, 72 h; series mostly up to 28.7 µM
Outline: as §1

PAD = assay: as above; conditions: P. falciparum in erythrocytes, SYBR Green DNA, 72 h; series mostly up to 28.7 µM
Outline: as §1

PC15 = assay: as above; conditions: P. falciparum in erythrocytes, SYBR Green DNA, 72 h; series mostly up to 28.7 µM
Outline: as §1

PC49 = assay: as above; conditions: P. falciparum in erythrocytes, SYBR Green DNA, 72 h; series mostly up to 28.7 µM
Outline: as §1

SC27B = assay: as above; conditions: P. falciparum in erythrocytes, SYBR Green DNA, 72 h; series mostly up to 28.7 µM
Outline: as §1

TAB109 = assay: as above; conditions: P. falciparum in erythrocytes, SYBR Green DNA, 72 h; series mostly up to 28.7 µM
Outline: as §1

TAB113 = assay: as above; conditions: P. falciparum in erythrocytes, SYBR Green DNA, 72 h; series mostly up to 28.7 µM
Outline: as §1

TAB165 = assay: as above; conditions: P. falciparum in erythrocytes, SYBR Green DNA, 72 h; series mostly up to 28.7 µM
Outline: as §1

W2 = assay: as above; conditions: P. falciparum in erythrocytes, SYBR Green DNA, 72 h; series mostly up to 28.7 µM
Outline: as §1

CRL-7250 = normal cell line; assay: Cytotoxic Profiling of Annotated Libraries Using Quantitative High-Throughput Screening (AID 1296008); conditions: Five cell lines viability, CellTiter-Glo ATP luminescence, 48-72 h; max response: stronger effect = lower value; for max response: % is set by controls: 0 for no effect and ±100 for the full control effect
Outline: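 Cells exposed to compounds for 48 or 72 hr at 37 degrees Celsius. Viability read as ATP-coupled luminescence with CellTiter-Glo after 10 min at room temperature.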

GB4 = assay: qHTS profiling for inhibitors of Plasmodium falciparum proliferation (AID 504749); conditions: P. falciparum in erythrocytes, SYBR Green DNA, 72 h; series mostly up to 28.7 µM
Outline: as §1

PC26 = assay: as above; conditions: P. falciparum in erythrocytes, SYBR Green DNA, 72 h; series mostly up to 28.7 µM
Outline: as §1
Note: nearly all actives have a fitted effect of over 60% in size.
Potency is the fitted concentration of half-maximal effect.

CC(C)NCC(O)c1ccc(O)c(O)c1 (centres undefined)
inactive: Potency (Dd2) | Potency (ECU) | Potency (FAB9) | Potency (HB3) | Potency (ICS) | Potency (JCK) | Potency (N140) | Potency (P93_24) | Potency (P94_40) | Potency (PAD) | Potency (PC15) | Potency (PC49) | Potency (SC27B) | Potency (TAB109) | Potency (TAB113) | Potency (TAB165) | Potency (W2) | max response (CRL-7250) 0.851%

O=c1c(-c2ccc(O)cc2)coc2cc(O)cc(O)c12
inactive: Potency (Dd2) | Potency (ECU) | Potency (FAB9) | Potency (GB4) | Potency (HB3) | Potency (ICS) | Potency (JCK) | Potency (N140) | Potency (P93_24) | Potency (P94_40) | Potency (PAD) | Potency (PC15) | Potency (PC49) | Potency (SC27B) | Potency (TAB109) | Potency (TAB113) | Potency (TAB165) | max response (CRL-7250) 4.48%

CC[C@@]1(O)C(=O)OCc2c1cc1n(c2=O)Cc2cc3c(CN(C)C)c(O)ccc3nc2-1
inactive: Potency (FAB9) | Potency (PC15) | Potency (PC49)
active: Potency (Dd2) 10 µM | Potency (ECU) 3.98 µM | Potency (GB4) 5.36 µM | Potency (ICS) 7.94 µM | Potency (P93_24) 4.47 µM | Potency (P94_40) 2.82 µM | Potency (TAB109) 6.31 µM | Potency (TAB113) 4.47 µM | Potency (TAB165) 3.55 µM | Potency (W2) 5.36 µM | Potency (CRL-7250) 7.5 µM and 14.8 µM and 6.51 µM

Cn1cnc2c1c(=O)[nH]c(=O)n2C
inactive: Potency (Dd2) | Potency (ECU) | Potency (FAB9) | Potency (GB4) | Potency (HB3) | Potency (ICS) | Potency (JCK) | Potency (N140) | Potency (P93_24) | Potency (P94_40) | Potency (PAD) | Potency (PC15) | Potency (PC26) | Potency (PC49) | Potency (SC27B) | Potency (TAB109) | Potency (TAB113) | Potency (TAB165) | Potency (W2) | outcome (CRL-7250)

C[C@](N)(Cc1ccc(O)c(O)c1)C(=O)O
inactive: Potency (Dd2) | Potency (ECU) | Potency (FAB9) | Potency (GB4) | Potency (HB3) | Potency (ICS) | Potency (JCK) | Potency (N140) | Potency (P93_24) | Potency (P94_40) | Potency (PAD) | Potency (PC15) | Potency (PC26) | Potency (PC49) | Potency (SC27B) | Potency (TAB109) | Potency (TAB113) | Potency (TAB165) | Potency (W2) | max response (CRL-7250) -8.13% and -6.61%

O=C1N(c2ccccc2)c2ccccc2C1(Cc1ccncc1)Cc1ccncc1
inactive: Potency (Dd2) | Potency (ECU) | Potency (FAB9) | Potency (GB4) | Potency (HB3) | Potency (JCK) | Potency (N140) | Potency (P93_24) | Potency (P94_40) | Potency (PAD) | Potency (PC15) | Potency (PC26) | Potency (PC49) | Potency (SC27B) | Potency (TAB109) | Potency (TAB113) | Potency (TAB165) | Potency (W2) | max response (CRL-7250) -6.52% and 2.8%
